A selection: hits, their analogues and other compounds. The true share with any hit is near 4.5%.
Mdm2 MdmX PPI – disrupts the human Mdm2-MdmX interaction. O15151+Q00987. SaOS-2 split-luciferase Mdm2/MdmX complementation, luminescence. inhibition, % at 8 µM. 330,000 tested, 3% active;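 active = inhibition of at least 50% at 8 µM in the primary screen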
Target sequence (O15151 whole entry, looked up): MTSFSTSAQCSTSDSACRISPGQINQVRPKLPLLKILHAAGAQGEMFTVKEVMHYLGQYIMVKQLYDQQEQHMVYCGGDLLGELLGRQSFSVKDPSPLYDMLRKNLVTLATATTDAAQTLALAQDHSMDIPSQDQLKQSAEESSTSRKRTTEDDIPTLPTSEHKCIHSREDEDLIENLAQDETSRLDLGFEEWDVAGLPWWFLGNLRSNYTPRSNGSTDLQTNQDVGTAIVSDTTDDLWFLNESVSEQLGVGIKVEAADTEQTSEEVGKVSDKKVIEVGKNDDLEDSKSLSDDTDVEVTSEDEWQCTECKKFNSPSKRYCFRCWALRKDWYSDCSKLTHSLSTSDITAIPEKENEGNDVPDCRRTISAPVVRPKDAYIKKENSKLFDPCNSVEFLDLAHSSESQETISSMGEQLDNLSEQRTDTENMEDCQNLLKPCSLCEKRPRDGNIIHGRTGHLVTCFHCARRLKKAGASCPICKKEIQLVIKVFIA
Target sequence (Q00987 whole entry, looked up): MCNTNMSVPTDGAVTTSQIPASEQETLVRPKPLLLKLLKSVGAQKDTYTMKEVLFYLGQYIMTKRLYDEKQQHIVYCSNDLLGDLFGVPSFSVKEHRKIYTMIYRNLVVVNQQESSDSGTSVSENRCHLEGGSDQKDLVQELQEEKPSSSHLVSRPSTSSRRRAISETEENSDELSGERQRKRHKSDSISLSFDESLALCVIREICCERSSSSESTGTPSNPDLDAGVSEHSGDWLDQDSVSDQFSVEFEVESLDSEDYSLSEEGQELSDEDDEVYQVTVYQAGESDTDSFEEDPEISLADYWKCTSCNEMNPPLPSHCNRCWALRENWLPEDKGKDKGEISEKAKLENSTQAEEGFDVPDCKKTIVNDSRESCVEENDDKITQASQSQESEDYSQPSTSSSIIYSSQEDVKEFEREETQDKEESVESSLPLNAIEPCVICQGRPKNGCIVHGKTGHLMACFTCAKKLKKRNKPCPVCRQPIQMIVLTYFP
aSyn 5UTR inh – 5' untranslated region of α-synuclein, MLPCN primary screen | alpha-synuclein 5'UTR reporter, inhibitor activity | inhibition, % (tested at 7.5 µM) | 300,000 tested, 0.82% active; in the data active = inhibition above about 60%;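 note: H4 neuroglioblastoma cells stably carrying SNCA 5'UTR luciferase fusion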
697 NFkB inh – inhibitors of the PMA/ionomycin-induced NF-kB reporter in 697 B cells; inhibition, % at 4 µM; 330,000 tested, 0.33% active; 697 B-cell NF-kB luciferase reporter, 16 h; in the data active = inhibition above about 35%
Gli-Sufu block – blocks Gli-Sufu signaling in a luciferase reporter; Sufu-KO-LIGHT fibroblasts, Gli luciferase reporter luminescence; inhibition, % at 5 µM; 340,000 tested, 0.74% active;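 active = inhibition above about 55%, limit read from the data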
CSC inhib – blocks cancer stem cells; cancer stem cell-like cells viability, luminescence; inhibition, % at 7.5 µM; 300,000 tested, 1.1% active; in the data active = inhibition above about 75%; tested in HMLE shEcad cells
Jurkat NFkB inh – inhibitors of the PMA/ionomycin-induced NF-kB reporter in Jurkat cells | PMA/ionomycin-induced NF-kB luciferase reporter, luminescence | inhibition, % at 4 µM | 330,000 tested, 0.53% active | AID 435003; in the data active = inhibition above about 50%
Mdm2 MdmX conf – human Mdm2/MdmX binding inhibition, confirmed | shares compounds with Mdm2 MdmX PPI | luminescent assay | inhibition, % at 8 µM | 10,000 tested, 55% active; in the data active = inhibition above about 40%
Full FLuc ctr – counter-screen for Mdm2/MdmX inhibitors: full-length luciferase. shares compounds with Mdm2 MdmX PPI. SaOS-2 full-length luciferase counterscreen, luminescence. inhibition, % at 8 µM. 6,200 tested, 77% active. AID 504607;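 active = mean inhibition at 8 µM reaching about 37%, which flags the compound as non-specific, limit read from the data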;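 note: p53-null SaOS-2 cells with luciferase driven by a doxycycline-inducible promoter; compound on cells about two nights before reading with doxycycline added after day one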
Each line names hits and unclear results; the compound was inactive in the other large screens (follow-up assays come after a bar, where shown); ! = a repeat was not active.

CCn1nc(C)c(C(=O)Nc2cc(Oc3cc(C)cc(C)c3)cc([N+](=O)[O-])c2)c1C	Mdm2 MdmX PPI 53, aSyn 5UTR inh inconclusive | Mdm2 MdmX conf 60 | Full FLuc ctr 51
Cc1ccc(C(=O)N2CCN(c3ncnc4c3cnn4-c3ccccc3)CC2)cc1	Mdm2 MdmX PPI 82 (no result: Gli-Sufu block) | Mdm2 MdmX conf 58 | Full FLuc ctr 68
N#CCC(=O)N/N=C/c1cn(Cc2ccc(Cl)c(Cl)c2)c2ccccc12	Mdm2 MdmX PPI 73, aSyn 5UTR inh inconclusive | Mdm2 MdmX conf 47 | Full FLuc ctr 53
CC(C)CN(C(=O)COC(=O)/C=C/c1ccc(Cl)c(Cl)c1)c1c(N)n(Cc2ccccc2)c(=O)[nH]c1=O	Mdm2 MdmX PPI 92 (no result: aSyn 5UTR inh, CSC inhib) | Mdm2 MdmX conf inactive
CN(C)C(=O)CSc1nnc2sc3ccccc3n12	none
COc1ccccc1N1CCN(C(=O)c2sc3nc(C)nc(N4CCN(c5ccccn5)CC4)c3c2C)CC1	Mdm2 MdmX PPI 76 | Mdm2 MdmX conf 71 | Full FLuc ctr 38
COc1ccc(N2CCN(C(=O)CC34CC5CC(CC(C5)C3)C4)CC2)c([N+](=O)[O-])c1	none
Cc1ccc(S(=O)(=O)NCC(=O)N(CC(=O)NCC2CCCO2)Cc2ccco2)cc1 (centres undefined)	none
O=C(CN1C(=O)S/C(=C/c2ccncc2)C1=O)N1CCOCC1	Mdm2 MdmX PPI 65.1 | Mdm2 MdmX conf inactive
COc1ccc(OCCSc2ccc(S(=O)(=O)N3CCCC3)cn2)cc1	none (no result: aSyn 5UTR inh)
O=c1cc(N2CCCCC2)c(-c2ccccc2)nn1Cc1ccccc1Cl	none
O=C(C[C@@H]1C/C=C\C[C@H](NC(=O)OCC2c3ccccc3-c3ccccc32)C(=O)OC[C@@H]2CCCN2C1=O)N[C@H](CO)Cc1ccccc1	none (no result: aSyn 5UTR inh, CSC inhib)
COc1ccc(-c2cc(C(=O)N3CCN(c4ncccn4)CC3)c3ccccc3n2)cc1OC	none (no result: aSyn 5UTR inh)
CC(C)(Cc1ccccc1)/[N+]([O-])=C\c1ccc(C(F)(F)F)cc1	none
O=C(/C=C/c1ccco1)NC(=S)Nc1nc(-c2ccc3ccccc3c2)cs1	Mdm2 MdmX PPI 77.9, CSC inhib 75.8 | Mdm2 MdmX conf 45.0 | Full FLuc ctr 48.2
CC(C)CCn1c(Sc2nc3ccccc3o2)nc2c1c(=O)[nH]c(=O)n2C	Mdm2 MdmX PPI 61 | Mdm2 MdmX conf 46 | Full FLuc ctr 41
CCCC(=O)Nc1ccc2nn(-c3ccc(OC)cc3)nc2c1	none
O=C(NCc1ccc2c(c1)OCO2)c1nc(S(=O)(=O)Cc2ccccc2)ncc1Cl	Mdm2 MdmX PPI 63 (no result: CSC inhib) | Mdm2 MdmX conf 45 | Full FLuc ctr inactive
O=C(Nn1c(SCc2cccc([N+](=O)[O-])c2)nc2ccccc2c1=O)c1ccccc1	none
CCOC(=O)c1ccc(S(=O)(=O)N2CCN(Cc3cc4c(cc3O)OCO4)CC2)cc1	none (no result: aSyn 5UTR inh, CSC inhib)
CCN1CCN(c2cc(C)c3cc(NC(=O)c4ccncc4)ccc3n2)CC1	none
CCc1ccc(NS(=O)(=O)c2ccc(C)c(C(=O)N3CCOCC3)c2)cc1	none
O=C(O)CSc1ncnc2sc3c(c12)CCCC3	none
COc1ccc2[nH]c3c(c2c1)CCN1C(=O)C(CC(=O)NCC24CC5CC(CC(C5)C2)C4)C[C@H](C(=O)N2CCOCC2)[C@@]31CCC1CCCC1 (some centres undefined)	Mdm2 MdmX PPI 77.3 (no result: aSyn 5UTR inh, CSC inhib, Jurkat NFkB inh) | Mdm2 MdmX conf 68.5 | Full FLuc ctr 43.3
N/C(CCS(=O)(=O)c1ccc(Cl)cc1)=N\OC(=O)c1ccccc1C(F)(F)F	Mdm2 MdmX PPI 94.4 | Mdm2 MdmX conf 93.4 | Full FLuc ctr inactive
CN1C(C(=O)NCc2ccccc2)CC2Cn3c(nc4cc5ccccc5cc43)C21 (centres undefined)	none
Fc1ccc(Nc2cccc3nccnc23)cc1	none (no result: CSC inhib)
CCCN1C/C(=C/c2ccc3c(c2)OCO3)C(=O)/C(=C/c2ccc3c(c2)OCO3)C1	Mdm2 MdmX PPI 99, CSC inhib 87 | Mdm2 MdmX conf inactive | Full FLuc ctr 68
COc1cc(CN(C)CC2CCCN(CCc3cccc(C(F)(F)F)c3)C2)ccc1O (centres undefined)	none
CCCCCCSc1ccc([C@H]2N[C@@](CC(C)C)(C(=O)OC)[C@H]3C(=O)N(C)C(=O)[C@@H]23)cc1OC	Mdm2 MdmX PPI 56 | Mdm2 MdmX conf inactive
CC(/C=C(\NC(=O)c1ccccc1)C(=O)N=Nc1c(O)[nH]c2ccc(C)cc12)=C\c1ccccc1	Mdm2 MdmX PPI 64.3 | Mdm2 MdmX conf 46.7 | Full FLuc ctr 81.9
Cc1ccccc1C(=O)O/N=C(\N)Cc1cccs1	Mdm2 MdmX PPI 100 | Mdm2 MdmX conf 92 | Full FLuc ctr 115
CC(Oc1ccc2ccccc2c1)C(=O)NNC(=O)Nc1ccccc1 (centres undefined)	none
CN1C2CCC1/C(=C\c1ccccc1)C(=O)/C2=C\c1ccccc1	Mdm2 MdmX PPI 95, CSC inhib 92 | Mdm2 MdmX conf 57 | Full FLuc ctr inactive
COc1ccc(N(CC(=O)N2CCOCC2)S(C)(=O)=O)cc1Cl	none
CCSc1ccc2c(c1)N(CCCN1CCN(C)CC1)c1ccccc1S2	Mdm2 MdmX PPI 60, CSC inhib 78 (no result: aSyn 5UTR inh) | Mdm2 MdmX conf inactive
CC12CC(c3ccccc3O1)N(C(=O)c1ccco1)C(=S)N2c1ccccc1 (centres undefined)	Mdm2 MdmX PPI 63 | Mdm2 MdmX conf inactive
O=C(/C=C/c1ccco1)NC(=S)Nc1nc(-c2ccc(Cl)cc2)cs1	Mdm2 MdmX PPI 60.6 (no result: CSC inhib) | Mdm2 MdmX conf 54.2 | Full FLuc ctr 67.1
c1ccc(-n2nnnc2Sc2ncnc3sc4c(c23)CCCC4)cc1	Mdm2 MdmX PPI 97.7 | Mdm2 MdmX conf 74.8 | Full FLuc ctr 47.5
O=C(CNS(=O)(=O)c1ccccc1)N1CCc2ccccc2C1	none
Cc1ccccc1-c1nc2cc(Cl)ccc2c(=O)o1	Mdm2 MdmX PPI 52 | Mdm2 MdmX conf 50 | Full FLuc ctr 76
COc1ccc(Nc2nc(NN)nc(C)c2[N+](=O)[O-])cc1	none
COc1cccc(/C=C2\SC(=S)N(CCCC(=O)N3CCCC3)C2=O)c1	Mdm2 MdmX PPI 84.0 | Mdm2 MdmX conf 45.6 | Full FLuc ctr inactive
O=C(NCCc1nnc2ccc(N3CCCC3)nn12)c1ccccc1	none
CCCNC(=O)C(=O)Nc1ccc2c(c1)N(S(=O)(=O)c1cccs1)CCC2	Mdm2 MdmX PPI 50.2 (no result: CSC inhib) | Mdm2 MdmX conf 69.1 | Full FLuc ctr 59.7
CCN(CC)S(=O)(=O)c1cccc(-n2c(O)c(C=Nc3ccccc3C(=O)O)c3ccccc3c2=O)c1	Mdm2 MdmX PPI 67.2 | Mdm2 MdmX conf 67.7 | Full FLuc ctr 36.5
CN1CCN(S(=O)(=O)c2ccc(SCCOc3ccc(Cl)cc3)nc2)CC1	Mdm2 MdmX PPI 59 (no result: aSyn 5UTR inh, CSC inhib) | Mdm2 MdmX conf inactive
Cc1nnc(NC(=O)CSc2nnc(NC(=O)C(C)(C)C)s2)s1	none
CCN(CC)CCn1c2c(c(SCC(=O)Nc3nc(C)cs3)nc1=O)CCC2	Mdm2 MdmX PPI 52 | Mdm2 MdmX conf inactive

Bioassay records from PubChem.
